HT1080-NT tox: kills 2HG-producing HT-1080-NT fibrosarcoma cells | HT-1080-NT fibrosarcoma viability, CellTiter-Glo ATP luminescence, 48 h | Potency, µM (doses to about 46.1 µM), inactives show top-dose activity, negative = less viability, actives largely listed as cytotoxic | actives 1.6% (n = 360,000) | AID 686970;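 note: NT is the 2HG producing partner of a matched IDH1 knockdown line; potency is the fitted concentration of half-maximal effect; 0% = DMSO-treated cells and -100% = media-only wells without cells; nearly all actives have a fitted effect of over 55% in size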
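A 48-hour cytotoxicity screen used HT-1080-NT cells plated 2 hours before compound delivery. ATP-based CellTiter-Glo luminescence measured viability, normalized to DMSO and no-cell controls.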
HT1080 IDH1KD tx: kills HT-1080 cells with IDH1 knockdown | HT-1080 IDH1 knockdown viability, ATP luminescence, 48 h | Potency, µM (series often up to 46.1 µM), inactives show top-dose activity, negative = toxicity, most hits filed as cytotoxic | actives 2% (n = 360,000) | AID 686971;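 note: potency is the fitted concentration of half-maximal effect; 0% = DMSO wells and -100% = cell-free medium wells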
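% activity derives from luminescence (CellTiter-Glo), normalised to DMSO and no-cell wells. HT-1080-IDH1KD cells, 750/well, had 48 h compound exposure at 37 °C.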
IL-1B inflam inh: inhibitors of inflammasome signaling (IL-1 beta secretion). THP-1 LPS/ATP IL-1B secretion, AlphaLISA, 16 h; stronger effect = lower value. activity change, % at 57.5 µM. actives 4.7% (n = 360,000); in the data active = activity change below about -50%; inconclusive = mostly about -30% to -49%
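THP-1 cells pretreated 1 hr with compounds (up to 57.5 uM final), then stimulated with LPS (250 ng/mL final) plus ATP (1.25 mM final); secreted IL-1B measured by AlphaLISA after 16 hr, decreased signal indicating inhibition.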
TDP1 cell noCPT: qHTS for Inhibitors of human tyrosyl-DNA phosphodiesterase 1 (TDP1): qHTS in cells in absence of CPT. DT40 Tdp1-/- hTDP1 cells, no CPT, ATP luminescence, 48 h. AID 686978, 2013. Potency, µM (series often up to 46.2 µM), inactives show at the highest dose activity change, negative = growth inhibition, usual class: inhibitors. actives 15% (n = 420,000); note: potency is the fitted concentration of half-maximal effect; nearly all actives have a fitted effect of over 55% in size
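A cellular qHTS used chicken DT40 cells lacking endogenous Tdp1 but carrying stably transfected human TDP1. Compounds were applied without camptothecin, and cell growth kinetics were judged by ATP-dependent luminescence after ≥48 hr.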
ELG1 DNA repair: blocks ELG1-dependent DNA repair in HEK293T cells; AID 504467; Potency, µM (top dose mostly 46.1 µM), without a hit: at the top dose activity change, negative = inhibition, actives largely listed as inhibitors; actives 2.3% (n = 330,000); HEK293T ELG1-luciferase reporter, luminescence, 16 h; DNA damage induced by 5-fluorouridine; note: potency is the fitted concentration of half-maximal effect; nearly all actives have a fitted effect of over 55% in size
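Step one: seed 2,000 cells per well. Step two: pin-transfer compound or DMSO alongside 5-fluorouridine. Step three: incubate 16 hr, 37 °C, 5% CO2. Step four: add ONE-Glo, wait 30 min, read luminescence.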
TDP1 cell CPT: DT40-hTDP1 cell growth loss with CPT. actives 12% (n = 420,000). Potency, µM (doses to about 46.2 µM), inactives show top-dose activity change, negative = growth inhibition, most hits filed as inhibitors. chicken DT40 Tdp1-/-;hTDP1 cells + 20 nM CPT, ATP luminescence, 48 h; note: potency is the fitted concentration of half-maximal effect; nearly all actives have a fitted effect of over 55% in size
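Chicken DT40 Tdp1-/- cells stably complemented with human TDP1 were seeded at 400 cells/well in medium containing 20 nM camptothecin, exposed to pin-transferred compounds, and grown at 37 °C for at least 48 hr. Viability was read as ATP luminescence.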
* = called active by the depositor; i = inactive; ? = inconclusive; . = no result given. Hits are enriched below; roughly 19% of the tested compounds scored in any of these assays. Unless noted, calls come from the whole dose curve; as a rule, active = well fitted curve in the direction sought with a large enough effect; inconclusive = small, poorly fitted or top-dose-only effect, or another doubt; inactive = no such curve, though single readings can be large; an effect the other way counts as inactive or inconclusive. Unless noted, % is set by controls: 0 for no effect and ±100 for the full control effect.

SMILES | HT1080-NT tox | HT1080 IDH1KD tx | IL-1B inflam inh | TDP1 cell noCPT | ELG1 DNA repair | TDP1 cell CPT
CC(=O)Nc1cc2c3ccccc3ccc2c2ccccc12 | 12% | 10% | 4 | -18% | . | -9%
CCOC(=O)C1CCN(S(=O)(=O)c2ccc3[nH]c4c(c3c2)CCCC4)CC1 | -11% | 25% | 44 | -19% | -24% | ?
O=C(Cn1cc(C(F)(F)F)ccc1=O)OCC(=O)c1ccc[nH]1 | -6% | 3% | 4 | ? | ? | ?
N#Cc1ccccc1Sc1ccccc1C(=O)NCC(c1ccco1)N1CCCC1 (stereo not drawn) | -9% | -13% | -13 | ? | 0% | 23µM*
O=C(c1ccccc1)C(CCC(CN1CCOCC1)C(=O)c1ccccc1)CN1CCOCC1 (stereo not drawn) | 10µM* | 8.2µM* | -118* | 1.5µM* | ? | 0.73µM*
Cc1cccc(N(C)c2nc3ccc(C(=O)c4ccccc4)cc3n3c(C)nnc23)c1 | . | . | . | 21µM* | . | ?
O=C(Nc1cc(S(=O)(=O)N2CCCCC2)ccc1N1CCCCC1)c1ccncc1 | 0% | 2% | -25 | ? | -18% | ?
CCCCn1c(CNC(=O)C23CC4CC(CC(C4)C2)C3)nnc1SC(C)CC (stereo not drawn) | ? | ? | -16 | 21µM* | -5% | 23µM*
O=C(Cc1ccccc1)NNc1ccc2ccccc2c1 | ? | 3.7µM* | 17 | -30% | -3% | -9%
COc1cccc(C(=O)NCC(c2ccc3c(c2)OCO3)N2CCN(C)CC2)c1 (stereo not drawn) | . | . | . | -22% | . | -13%
O=C(NCc1ccc2c(c1)OCO2)c1ccc(CS(=O)Cc2ccc(Cl)cc2)o1 (stereo not drawn) | 3% | -5% | -69* | -15% | ? | -12%
Cc1ccc(S(=O)(=O)/N=C(\N)c2ccc(Cl)cc2)cc1 | -13% | -8% | -4 | ? | ? | -23%
CCCCCN(C(=O)CCC(=O)OCc1ccc(C(C)(C)C)cc1)c1c(N)n(CCCC)c(=O)[nH]c1=O | -27% | ? | i | ? | -16% | ?
Cc1ccn(CC(=O)NC2CCCN(Cc3ccc(CC(C)C)cc3)C2)n1 (stereo not drawn) | -28% | -11% | 0 | ? | 2% | ?
COc1cccc(-c2nc(-c3ccc4c(c3)NC(=O)CO4)cs2)c1 | -4% | -14% | ? | 5.2µM* | ? | 8.2µM*
O=C(N/N=C/c1cccnc1)c1ccccc1OCc1cccc(Br)c1 | 10% | 3% | -26 | ? | 21µM* | ?
O=C1N[C@@H](c2ccccc2)COC(=O)[C@@H](Cc2ccc(F)cc2)C/C=C\C[C@H]1CC(=O)N(CCO)Cc1ccccc1 | ? | ? | ? | 10µM* | ? | 15µM*
C[C@@H](C(=O)NCCc1c[nH]c2ccccc12)[C@H]1C[C@]1(C)[C@H](NC(=O)OCc1ccccc1)c1ccccc1 | -10% | -14% | -23 | 16µM* | 18µM* | 6.5µM*
Cc1cc(-c2cc(C(=O)NCc3ccccc3)on2)nc(S(C)(=O)=O)n1 | ? | ? | -103* | 5.8µM* | ? | 7.3µM*
Cc1c(C(=O)N2CCN(c3ccc(C(F)(F)F)cn3)CC2)oc2ccccc12 | 0% | -5% | 26 | 18µM* | -14% | 23µM*
Cc1ccc(C)c(N(CC(=O)Nc2ccccc2C(=O)NCc2ccco2)S(=O)(=O)c2ccccc2)c1 | -7% | 0% | -11 | 16µM* | 23µM* | ?
CCOc1ccc2oc(C(=O)Nc3cc(C)ccn3)c(C)c2c1 | -20% | -29% | -24 | ? | ? | ?
CCOc1ccc(NC(=S)N(CC)Cc2ccccc2)cc1 | . | . | . | . | -25% | .
O=C(NC1CCCC1)c1ccc(CSc2nc3cccnc3n2Cc2ccccc2)cc1 | . | . | . | 16µM* | . | ?
COc1ccc(NC(=O)CSc2nc(C)cc(C(F)(F)F)n2)cc1 | 8% | 8% | -15 | -28% | 7% | -19%
SMILES | HT1080-NT tox | HT1080 IDH1KD tx | IL-1B inflam inh | TDP1 cell noCPT | ELG1 DNA repair | TDP1 cell CPT
Cc1cc(C(=O)Nc2ccc3nc(C)sc3c2)c2ccccc2n1 | -27% | -3% | 15 | ? | 9% | -10%
O=C(c1ccccc1)c1ccc(C(=O)N2CCN(c3ccc(O)cc3)CC2)cc1 | 4% | 4% | -5 | -30% | ? | -27%
CCN(c1ccccc1)S(=O)(=O)c1ccc(C(=O)N(C)CCc2ccc(OC)c(OC)c2)cc1 | -14% | -1% | -18 | 21µM* | ? | ?
COc1cccc(Nc2ncc3nc(CCc4ccccc4)c(=O)n(C)c3n2)c1 | . | . | . | 9% | . | -4%
CCS(=O)(=O)N1N=C(c2ccccc2)CC1c1ccc2nccnc2c1 (stereo not drawn) | 9% | 1% | -3 | 10µM* | 0% | ?
Cc1ccccc1-n1ncc2c1CC(C)(C)CC2NC(=O)c1ccncc1 (stereo not drawn) | 0% | 2% | 2 | -20% | -9% | -10%
CCCOc1ccc(NC(=O)CC2C(=O)N(c3ccccc3)C(=O)N2CCC(C)C)cc1 (stereo not drawn) | . | . | . | 15µM* | . | ?
Cc1cc(C(=O)CSc2nnc(-c3ccc(Cl)cc3)n2CC2CCCO2)c(C)n1C (stereo not drawn) | 0% | -7% | -2 | 23µM* | 2% | 12µM*
CCCCCn1c(N2CCN(c3cccc(Cl)c3)CC2)nc2c1c(=O)[nH]c(=O)n2C | -13% | -15% | ? | 23µM* | 23µM* | 21µM*
Cc1cc(C)c(NC(=O)CN(C)C(=O)CNC(=O)c2cccs2)c(C)c1 | -9% | 12% | 8 | -7% | ? | 1%
CN1CCCC1CCNc1ccc2oc3ccccc3c(=O)c2c1 (stereo not drawn) | -19% | -2% | -79* | ? | ? | ?
CC1Cc2ccccc2N1C(=O)CSc1nncn1C (stereo not drawn) | 18% | 6% | 4 | -20% | 12% | 8%
CC1(C)CC(NC(=O)COc2ccc(Cl)cc2Cl)CC(C)(C)N1 | -11% | -2% | ? | -13% | 8% | -13%
COc1cc(/C=C/C(=O)N2CCCCC2=O)cc(OC)c1OC | . | . | . | 3.8µM* | . | 3µM*
COc1ccc(NC(=O)Cc2csc(NC(=O)Nc3ccccc3OC)n2)cc1 | -23% | -25% | -25 | 23µM* | . | 26µM*
CC(C)c1ccc(C2Sc3ccccc3NC3=C2C(=O)c2ccccc23)cc1 (stereo not drawn) | . | . | . | 16µM* | . | 16µM*
O=C(CCNc1cccc(Cl)c1)c1ccco1 | ? | ? | 4 | 8.2µM* | 10% | 7.3µM*

Screens deposited in PubChem by National Center for Advancing Translational Sciences (NCATS).
